Rows were chosen to be rich in hits. Some 2.3% of all compounds tested hit in one or more screens of this group.
Abeta yeast res – qHTS for compounds that reverse cellular toxicity of Amyloid beta (A-beta) peptide in yeast: Primary Screen | yeast expressing A-beta42, growth rescue, OD600, 48 h; response scale: 0% DMSO, 100% iron-clioquinol control | Potency, µM (highest dose often 46.1 µM), most hits filed as activators | AID 1347071, 2019 | 410,000 tested, 0.063% active; further: nearly all actives have a fitted effect of over 55% in size
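Yeast A-beta toxicity model in growth medium with pinned compounds, 48 h at 30 C; growth read as absorbance at 600 nm. Normalized to FeCl3/clioquinol equimolar mix (positive) and DMSO (negative).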
TDP-43 yeast inh – qHTS of TDP-43 Inhibitors; 410,000 tested, 1.8% active; TDP-43 expressing yeast growth rescue, BacTiter-Glo, 24 h; Potency, µM (doses to about 46.1 µM), actives largely listed as activators; further: nearly all actives have a fitted effect of over 50% in size
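Readout is BacTiter-Glo luminescence of cell growth, so inhibitors register as activators. TDP-43-expressing yeast at OD600=0.02 in galactose medium, after raffinose pregrowth to mid-log, were incubated with compound for 24 hr at 30 deg C.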
FUS suppressor – qHTS for Suppressors of FUS Proteinopathy: Primary screen using FUS-linked yeast assay | Potency, µM (series often up to 76.6 µM), usual class: activators | 390,000 tested, 0.24% active | S. cerevisiae FUS-expressing, growth rescue, OD600, 24 h | AID 1347120, 2019; further: nearly all actives have a fitted effect of over 55% in size
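Compound concentration series was pinned onto galactose-induced FUS-expressing yeast seeded at OD 0.005. Plates sat 24hr at 30C; absorbance at 600 nm gave growth. DMSO served as background control.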
Chronic BCR inh – qHTS Assay to Find Inhibitors of Chronic Active B-Cell Receptor Signaling; Potency, µM (top dose mostly 46.1 µM), actives largely listed as inhibitors; 340,000 tested, 0.05% active; ABC-DLBCL IkBa-CBG/CBR reporter, luminescence ratio, 4 h; active means well fitted inhibition curve with a large enough effect in the signal ratio, with a control signal flat, not every such curve was filed as active; inconclusive means small, poorly fitted or top-dose-only effect, or effect the other way, or a change in a side signal; the % refers to the signal ratio
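Doxycycline induced both beetle luciferases in TMD8 lymphoma cells; IKK-driven degradation limits the IkappaBalpha-fused green signal, while red luminescence normalises for cell number and nonspecific effects. Compounds tested up to 46 uM, 4 hrs.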
uPA generation – qHTS for Inhibitors of Cell Surface uPA Generation; 330,000 tested, 0.31% active; cell surface uPA generation assay, qHTS; AID 540303, 2011; Potency, µM (titrated, usually from 38.3 µM), actives largely listed as inhibitors; active means well fitted inhibition curve with a large enough effect; inconclusive means small, poorly fitted or top-dose-only effect; inactive means no such curve, though single readings can be large or run the other way; tested in mouse RAW 264.7 cells; further: nearly all actives have a fitted effect of over 55% in size
aSyn yeast inh – qHTS of alpha-syn Inhibitors | 370,000 tested, 0.14% active | Yeast expressing alpha-synuclein, growth rescue, BacTiter-Glo, 24 h | Potency, µM (highest dose often 46.1 µM), actives largely listed as activators; further: nearly all actives have a fitted effect of over 65% in size
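Screening used galactose-induced yeast with toxic alpha-synuclein levels, exposed to compound for 24 hr at 30 deg C. Cell growth, read with BacTiter-Glo luminescence, gave the measured signal.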
Hits are given with their value; [ ] = dose if it differs, or a comment. Unless noted, the call rests on the fitted dose curve; in most records, active means well fitted curve in the direction sought with a large enough effect; inconclusive means small, poorly fitted or top-dose-only effect, or another doubt; inactive means no such curve, though single readings can be large; an effect the other way counts as inactive or inconclusive.

For COc1ccccc1Nc1nc(NCCO)nc(N)c1[N+](=O)[O-] the results were Abeta yeast res inactive, TDP-43 yeast inh inactive, FUS suppressor inactive, Chronic BCR inh inconclusive, uPA generation inactive and aSyn yeast inh inactive.
`O=C(CN1C(=O)NC2(CCCCC2)C1=O)N1CCN(S(=O)(=O)c2ccc(Cl)s2)CC1` gave Abeta yeast res inactive, TDP-43 yeast inh inactive, FUS suppressor inactive, Chronic BCR inh inactive, uPA generation inactive and aSyn yeast inh inactive.
`CCC(c1nnnn1C(C)(C)C)N(Cc1ccco1)Cc1cc2cccc(C)c2[nH]c1=O` (stereo unspecified) gave Abeta yeast res inactive, TDP-43 yeast inh inactive, FUS suppressor inactive, Chronic BCR inh inactive, uPA generation inactive and aSyn yeast inh inactive.
For CCNC(=S)Nc1ccc2c(c1)oc1ccccc12 the results were Abeta yeast res 10µM, TDP-43 yeast inh inconclusive, FUS suppressor inactive, uPA generation inactive and aSyn yeast inh inactive.
Cc1nn(CCO)c(C)c1Oc1ccccc1O was read as Abeta yeast res inactive, TDP-43 yeast inh inconclusive, FUS suppressor inactive, Chronic BCR inh inactive, uPA generation inactive and aSyn yeast inh inactive.
For COC(=O)c1ccc(NC(=O)CSc2nnc(C)n2CC2CCCO2)cc1 (stereo unspecified) the results were Abeta yeast res inactive, TDP-43 yeast inh inactive, FUS suppressor inactive, Chronic BCR inh inactive, uPA generation inactive and aSyn yeast inh inactive.
`CC12CCC(=O)N1C(C(=O)Nc1nc(-c3ccccc3Cl)cs1)CS2` (stereo unspecified) gave Abeta yeast res inactive, TDP-43 yeast inh 10µM, FUS suppressor inactive, Chronic BCR inh inconclusive, uPA generation inactive and aSyn yeast inh inactive.
ICC[n+]1csc2ccccc21 was read as aSyn yeast inh inactive.
CC1(C)C2CC=C(/C=N/n3cnnc3)C1C2 (stereo unspecified) was read as Abeta yeast res inactive, TDP-43 yeast inh inactive, FUS suppressor inactive, Chronic BCR inh inactive, uPA generation inactive and aSyn yeast inh inactive.
CCC(C(=O)N1CCN(c2cccc(Cl)c2)CC1)c1ccccc1 (stereo unspecified) was read as Abeta yeast res inactive, TDP-43 yeast inh inactive, FUS suppressor inactive, Chronic BCR inh inconclusive, uPA generation inactive and aSyn yeast inh inactive.
Screening COc1ccc(/C=N/NC(=O)c2ccc(COCC(F)(F)C(F)F)cc2)cc1 returned Abeta yeast res inactive, TDP-43 yeast inh inactive, Chronic BCR inh inactive, uPA generation inactive and aSyn yeast inh inactive.
Screening COc1cccc(-n2c(C)nc3c(cnn3-c3ccc(C)c(C)c3)c2=O)c1 returned Abeta yeast res inactive, TDP-43 yeast inh 22.4µM and FUS suppressor inactive.
For C#CCOCCOCCOCCNc1nc(N2CCN(C(=O)CCCCCCCCCCNC(=O)Cn3cc(C[C@@H](C)O)nn3)CC2)nc(N2CCN(C(=O)CCCCCCCCCCNC(=O)[C@H](CCCCN)n3cc(CCCC(=O)O)nn3)CC2)n1 the results were Abeta yeast res inactive, TDP-43 yeast inh inactive, FUS suppressor inconclusive, Chronic BCR inh inconclusive, uPA generation inactive and aSyn yeast inh inactive.
`O=C1c2ccccc2NC(c2ccc(F)cc2)N1Cc1ccccc1` (stereo unspecified) gave Abeta yeast res inactive, TDP-43 yeast inh 20µM, FUS suppressor inactive, Chronic BCR inh inconclusive, uPA generation inactive and aSyn yeast inh inactive.
Cc1cc(C)n(CC(=O)N/N=C/c2ccc3c(c2)OCO3)n1 was read as Abeta yeast res inactive, TDP-43 yeast inh inactive, FUS suppressor inactive, Chronic BCR inh inactive, uPA generation inactive and aSyn yeast inh inactive.
CCOC(=O)c1cn(CC)c2cc(Cl)c([N+](=O)[O-])cc2c1=O was read as Abeta yeast res inactive, TDP-43 yeast inh inactive, Chronic BCR inh inactive, uPA generation inactive and aSyn yeast inh inactive.
O=C(NCc1ccc(Cl)cc1)NCc1noc2ccccc12 was read as Abeta yeast res inactive, TDP-43 yeast inh inactive and FUS suppressor inactive.
Cc1nn(Cc2ccc(F)cc2)c2sc(C(=O)Nc3ccc(N4CCOCC4)cc3N3CCOCC3)cc12 was read as Abeta yeast res inactive, TDP-43 yeast inh 14µM, Chronic BCR inh inactive, uPA generation inactive and aSyn yeast inh inactive.
Screening CC(C)(C)c1ccc(OCCC(=O)OCC(=O)NC2CC2)cc1 returned Abeta yeast res inactive, TDP-43 yeast inh 13µM, FUS suppressor inactive, Chronic BCR inh inactive, uPA generation inactive and aSyn yeast inh inconclusive.
For CC(=O)c1cc(CN2C(=O)c3ccccc3C2=O)cs1 the results were Abeta yeast res inactive, TDP-43 yeast inh 14.1µM, FUS suppressor inactive, Chronic BCR inh inactive, uPA generation inactive and aSyn yeast inh inactive.
Screening O=C(CC1SC(=O)N(c2ccccc2)C1=O)Nc1ccccc1 (stereo unspecified) returned Abeta yeast res inactive, TDP-43 yeast inh inactive, FUS suppressor inconclusive, Chronic BCR inh inconclusive and aSyn yeast inh inactive.
For CCC(Sc1nc2ccsc2c(=O)n1Cc1ccc(C(=O)O)cc1)C(=O)Nc1ccc(Cl)cc1 (stereo unspecified) the results were Abeta yeast res inactive, TDP-43 yeast inh inactive, FUS suppressor 35µM and aSyn yeast inh inactive.
`CCOC(=O)Cc1csc(NC(=O)c2ccc(NC(C)=O)cc2)n1` gave Abeta yeast res inactive, TDP-43 yeast inh inactive, FUS suppressor inactive, Chronic BCR inh inconclusive, uPA generation inactive and aSyn yeast inh inactive.
`CCOc1ccccc1C1CC(=O)Nc2cc(C)c(C)cc21` (stereo unspecified) gave Abeta yeast res inactive, TDP-43 yeast inh inactive, FUS suppressor inactive, Chronic BCR inh inactive, uPA generation 7.1µM and aSyn yeast inh inactive.
For COc1ccccc1N1CCN(C(=O)c2ccc3c(Cl)c4c(nc3c2)CCCC4)CC1 the results were Abeta yeast res inactive, TDP-43 yeast inh 20µM, FUS suppressor inconclusive, Chronic BCR inh inconclusive, uPA generation 4.47µM and aSyn yeast inh inactive.
Nn1c(SCC(=O)Nc2ccccc2F)nc2ccccc2c1=O was read as Abeta yeast res inactive, TDP-43 yeast inh inactive, FUS suppressor inactive, Chronic BCR inh inactive and aSyn yeast inh inactive.
For CC(NC(=O)OC(C)(C)C)C(=O)Oc1cc2oc(=O)cc(-c3ccccc3)c2cc1Cl (stereo unspecified) the results were Abeta yeast res inactive, TDP-43 yeast inh 4.5µM, Chronic BCR inh inactive, uPA generation inactive and aSyn yeast inh inactive.
`COc1ccc(-c2c(C)nn3c(C)cc(C)nc23)cc1` gave Abeta yeast res inactive, TDP-43 yeast inh 14µM, FUS suppressor inactive, Chronic BCR inh inconclusive, uPA generation inactive and aSyn yeast inh inactive.

Bioassay records (PubChem)
